Inconclusive results are not listed. Active and inactive are the calls of the source. The call rests on the fitted dose curve; in most records, active means well fitted inhibition curve with a large enough effect; inconclusive means small, poorly fitted or top-dose-only effect; inactive means flat fitted curve, though single readings scatter.
Key:
[1] = test system: HEK293; test: Cytotoxic Profiling of Annotated Libraries Using Quantitative High-Throughput Screening (AID 1296008); details: Five cell lines viability, CellTiter-Glo ATP luminescence, 48-72 h; max response: hits give low values; on max response: on the % scale 0 is the no-effect control and ±100 the full control effect
Summary of the method: (§1)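 Cytotoxicity was measured as CellTiter-Glo ATP luminescence, read after 10 min at room temperature. Compound treatment of the cells lasted 48 or 72 hr at 37 degrees Celsius in a qHTS format.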

[2] = test system: HaCat; test: as above; details: Five cell lines viability, CellTiter-Glo ATP luminescence, 48-72 h; max response: hits give low values
Summary of the method: as §1

[3] = test system: KB-3-1; test: as above; details: Five cell lines viability, CellTiter-Glo ATP luminescence, 48-72 h; max response: hits give low values
Summary of the method: as §1

[4] = test system: NIH3T3; test: as above; details: Five cell lines viability, CellTiter-Glo ATP luminescence, 48-72 h; max response: hits give low values
Summary of the method: as §1

[5] = test system: HACAT; test: qHTS assay to identify novel small-molecules to repurpose for Merkel cell carcinoma treatment (AID 1296009); details: MCC and control cell lines, CellTiter-Glo viability, 72 h; at 44.8 µM (top of the series) unless noted
Summary of the method: (§2)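 After compound transfer in DMSO, plates were kept 72 hr at 37 degree celsius. Luminescent ATP signal from CellTiter-Glo served as viability measure, normalized against DMSO and no-cell controls.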

[6] = test system: HEK293T; test: as above; details: MCC and control cell lines, CellTiter-Glo viability, 72 h; series mostly up to 44.8 µM
Summary of the method: as §2
Further: nearly all actives have a fitted effect of over 60% in size.

COc1cc(C2Oc3c(OC)cc(CCCO[C@@H]4O[C@H](CO)[C@@H](O)[C@H](O)[C@H]4O)cc3C2CO)ccc1O (stereo partly specified)
inactive: outcome [1] | outcome [2] | max response [3] 1.37% | max response [4] 3.22% | outcome [5] inactive [at 17.4 µM] | Potency [6]

CC(=O)OC1C=C(C(=O)O)C2(CO)CCC(C)C(C)(CCc3ccoc3)C2C1 (stereo unspecified)
inactive: outcome [1] | outcome [2] | outcome [3] | outcome [4] | outcome [5] inactive [at 17.4 µM] | Potency [6]

COc1cc(C(C)=O)ccc1O[C@@H]1O[C@H](CO[C@@H]2O[C@@H](C)[C@H](O)[C@@H](O)[C@H]2O)[C@@H](O)[C@H](O)[C@H]1O
inactive: outcome [1] | outcome [2] | outcome [3] | outcome [4] | outcome [5] inactive [at 17.4 µM] | Potency [6]

CC(C)C(C#N)O[C@@H]1O[C@H](CO[C@@H]2OC[C@](O)(CO)[C@H]2O)[C@@H](O)[C@H](O)[C@H]1O (stereo partly specified)
inactive: outcome [1] | outcome [2] | max response [3] 5.78% | max response [4] 3.22% | outcome [5] | Potency [6]

Cc1nnc(C(C)C)n1C1CC2CCC(C1)N2CCC(NC(=O)C1CCC(F)(F)CC1)c1ccccc1 (stereo unspecified)
inactive: outcome [1] | outcome [2] | max response [3] 8.02% | max response [4] -0.909% | outcome [5] | Potency [6]

COc1cc(/C=C/C(=O)OC[C@H]2O[C@H](O[C@]3(CO)O[C@H](CO)[C@@H](O)[C@@H]3O)[C@H](O)[C@@H](O)[C@@H]2O)cc(OC)c1O
inactive: outcome [1] | outcome [2] | max response [3] -1.09% | max response [4] -20.7% | outcome [5] inactive [at 17.4 µM] | Potency [6]

CC1=C2[C@@H]([C@H](C)CC[C@H]2/C=C(\C)C(=O)O)[C@H](O)C1
inactive: outcome [1] | outcome [2] | max response [3] 3.15% | max response [4] 3.16% | outcome [5] | Potency [6]

FC(F)(F)c1cc(C(F)(F)F)c2ccc3nc(-c4nnco4)cn3c2n1
inactive: outcome [1] | outcome [2] | max response [3] -10% | outcome [4] | outcome [5] | Potency [6]

CC1(C)CCCC2(C)C3=C(C(=O)OC3O)C(O)CC12 (stereo unspecified)
inactive: outcome [1] | outcome [2] | max response [3] 2.72% | outcome [4] | outcome [5] | Potency [6]

CC1CCC2C(C(=O)O)=CC3C(O)C(C)(C)CC123 (stereo unspecified)
inactive: outcome [1] | outcome [2] | outcome [3] | max response [4] -3.55% | outcome [5] | Potency [6]

C[C@]1(O)CC[C@@H]2C(C(=O)O)=CO[C@@H](O[C@@H]3O[C@H](COC(=O)c4ccc(O)cc4)[C@@H](O)[C@H](O)[C@H]3O)[C@@H]21
inactive: outcome [1] | outcome [2] | max response [3] 9.39% | max response [4] 2.95% | outcome [5] inactive [at 17.4 µM] | Potency [6]

COc1cc(C(O)C(CO)Oc2ccc(CCCO[C@@H]3O[C@@H](C)[C@H](O)[C@@H](O)[C@H]3O)cc2OC)ccc1O (stereo partly specified)
inactive: outcome [1] | outcome [2] | outcome [3] | max response [4] -2.23% | outcome [5] inactive [at 17.4 µM] | Potency [6]

C=C1CCC2C(C)(CO[C@@H]3O[C@H](CO)[C@@H](O)[C@H](O)[C@H]3O)C(O)CCC2(C)C1C(=O)CC1=CCOC1=O (stereo partly specified)
inactive: outcome [1] | outcome [2] | max response [3] 4.59% | max response [4] 1.1% | outcome [5] inactive [at 17.4 µM] | Potency [6]

COc1ccc([C@H]2Cc3cccc(O)c3C(=O)O2)cc1
inactive: outcome [1] | outcome [2] | max response [3] 9.62% | outcome [4] | outcome [5] | Potency [6]

COc1ccc2c(c1O)OC[C@H]1c3ccc(O)cc3O[C@@H]21
inactive: outcome [1] | outcome [2] | outcome [3] | outcome [4] | outcome [5] | Potency [6]

CC1=C2C=C(CO)C(CO)CCC2(C)CCC1=O (stereo unspecified)
inactive: outcome [1] | outcome [2] | outcome [3] | max response [4] -1.32% | outcome [5] | Potency [6]

CCC(C)C(=O)O[C@@H]1[C@@H](O)[C@@H](O[C@H]2O[C@H](CO)[C@@H](O)[C@H](O)[C@H]2O)O[C@H](CO)[C@H]1O (stereo partly specified)
inactive: outcome [1] | outcome [2] | outcome [3] | outcome [4] | outcome [5] inactive [at 17.4 µM] | Potency [6]

CC(=O)c1c(O)cc2cccc3c2c1CC(C)(O)O3 (stereo unspecified)
inactive: outcome [1] | outcome [2] | max response [3] 4.55% | max response [4] -0.44% | outcome [5] | Potency [6]

CC12CCC3C(C)(C)C(O)CCC3(C)C1Cc1c(oc(C(=O)O)cc1=O)O2 (stereo unspecified)
inactive: outcome [1] | outcome [2] | outcome [3] | max response [4] 1.94% | outcome [5] | Potency [6]

C[C@@H]1O[C@@H](O[C@H]2[C@H](OC(=O)[C@]34CCC(C)(C)C[C@H]3C3=CCC5[C@@]6(C)C[C@H](O)[C@H](O[C@@H]7O[C@H](CO[C@@H]8OC[C@H](O)[C@H](O)[C@H]8O)[C@@H](O)[C@H](O)[C@H]7O)C(C)(C)C6CC[C@@]5(C)[C@]3(C)C[C@H]4O)OC[C@@H](O)[C@@H]2O)[C@H](O)[C@H](O[C@@H]2OC[C@](O)(CO)[C@H]2O)[C@H]1O[C@@H]1OC[C@H](O)[C@H](O[C@@H]2OC[C@@H](O)[C@H](O)[C@H]2O)[C@H]1O (stereo partly specified)
inactive: outcome [1] | outcome [2] | outcome [3] | max response [4] -1.57% | outcome [5] inactive [at 9.27 µM] | outcome [6] inactive [at 9.27 µM]

CC1CC(=O)C2=C(O1)OC1(C)CCC3C(C)(C)C=CC(=O)C3(C)C1C2 (stereo unspecified)
inactive: outcome [1] | outcome [2] | outcome [3] | outcome [4] | outcome [5] | Potency [6]

— PubChem BioAssay (NCATS)
